In PubChem BioAssay AID652141 (The Scripps Research Institute Molecular Screening Center, 2013):
Hit rate of the full screen: of about 5,600 compounds, about 4,500 (80%) were called active. So high a share suggests a set chosen from earlier hits. Not all results are given here. Unmarked numbers belong to inactive results. Rule as the data show it: active = inhibition above about 10%; inactive = the rest.

Experiment: GDH-TPI coupling enzyme inhibitors, artefact control for M. tuberculosis FBA inhibitor project, biochemical, fluorescence, high throughput (AID 652141)
Conditions: GDH-TPI coupled enzyme counterscreen, at 1 µM, stronger effect = higher value

SMILES | inhibition
CNc1nc(-c2ccccc2)cc(-c2ccccc2)n1 | 73.9% (active)
CCOC(=O)c1c(-c2ccccc2)oc2ccc(OCC(N)=O)cc12 | 126% (active)
CCOC(=O)NN1C(=O)c2ccccc2NC1c1cccc(O)c1 (stereo not given) | 100% (active)
CCCCn1c(-c2cccc(C)c2)nc2cc3[nH]c(=O)c(C(C)C)nc3cc21 | 33.5% (active)
Cn1c(-c2ccco2)nc2cc3ccccc3cc21 | 36.5% (active)
CC(C)Cn1c(N)c(C(=O)NCc2cccs2)c2nc3ccccc3nc21 | 29.6% (active)
CC1=CC2=NC(=O)CC(C)(C(=O)N(CC(=O)NC(C)(C)C)Cc3ccccc3)N2C=C1 (stereo not given) | 4.57%
CC(OC(=O)c1ccccc1NCCO)C(=O)Nc1ccnn1C(C)C (stereo not given) | 83.3% (active)
Cc1cc(=O)n2[nH]c(-c3cccc(Cl)c3)cc2n1 | 82.4% (active)
Fc1ccc(N2N=C(c3cccs3)CC2c2ccco2)c(F)c1 (stereo not given) | -3.03%
N#Cc1c(N2CCCCC2)nc(N)c2c(N)nc(SCC(=O)O)cc12 | 8.17%
CN1CCc2c(sc3c2c(NCc2ccco2)nc2nnnn23)C1 | 183% (active)
CC(=O)N1C(=O)/C(=C2\SC(=S)N(NC(=O)c3ccc(O)cc3)C2=O)c2ccccc21 | -2.52%
CC[C@@H](C)[C@H](NC(=O)CCc1c(C)c2cc3c4c(oc3c(C)c2oc1=O)CCCC4)C(=O)O | 83% (active)
Cc1cc(C)nc(SCc2cn3c(C)cc(C)nc3n2)n1 | 69.3% (active)
Cc1cc(C)c2c(NC(=O)C3CC3)nn(C)c2n1 | 72.7% (active)
CC1(C)Cc2c(C#N)c(SCc3nc4ccccc4[nH]3)nc(N3CCOCC3)c2CO1 | -4.7%
O=C(NCCN1CCN(Cc2ccccc2)CC1)c1cc2c(=O)[nH]c3ccccc3c2s1 | 125% (active)
O=C(NCCCN1CCOCC1)c1cnn2c(-c3ccccc3)cc(-c3ccccc3)nc12 | 79.2% (active)
COC(=O)COc1cc(C)cc2oc(=O)c3c(c12)CCCC3 | 105% (active)

SMILES | inhibition
COc1ccc2nc(-c3ccccn3)ccc2c1 | 93.8% (active)
O=C(NCCc1ccccc1)c1ccc2c(c1)N(Cc1ccccc1)CCS2 | 29.2% (active)
CCOC(=O)c1c(-c2ccccc2)oc2ccc(OC(=O)N(C)C)cc12 | 164% (active)
Cc1nn(-c2ccccc2)nc1C(=O)OCC(=O)N1CCCCC1C (stereo not given) | -3.64%
CN1CCN(CCCNC(=O)c2ccc(/C=C3\Oc4ccccc4N(Cc4ccc(Cl)cc4)C3=O)cc2)CC1 | -4.56%
CCN(CC)c1ccc2cc(C(=O)O)c(=O)oc2c1 | 17.4% (active)
O=C(NCc1ccccc1)c1onc(CSc2nc3ccccc3[nH]2)c1C(=O)NCc1ccccc1 | 55.8% (active)
Cc1cc(S(=O)(=O)c2cc3ccc(O)c(C)c3oc2=O)ccc1F | 40.8% (active)
COc1cccc2[nH]c(C(=O)NCCc3ccccc3)cc12 | 961% [above what the read-out allows, likely interference] (active)
CCOc1ccc2nc(NCCNS(=O)(=O)c3ccccc3)c(C#N)cc2c1 | 15.8% (active)
Cc1ccc2nc(-c3ccco3)c(Cc3cccc(Cl)c3)n2c1 | 63.6% (active)
CCCc1nc2oc3c(=O)[nH]cnc3c2c2c1COC(C)(C)C2 | 101% (active)
COc1ccc(NC(=O)CN(C)C(=O)c2cc(-c3ccc(C)o3)nc3ccccc23)cc1 | 61.4% (active)
CCCC/C=C/c1cccc2nncn12 | 54% (active)
Cc1cc(C)c(-c2c(O)c3ccccc3n(C)c2=O)c(C)c1 | 61.1% (active)
CCc1cc(=O)oc2cc(C)cc(OCC(=O)N3CCC[C@@H]3C(=O)O)c12 | 54.6% (active)
Cc1ccc(S(=O)(=O)N2C[C@@H](C)[C@]3(C2)[C@H](O)[C@H](OC(=O)NCc2ccccc2)C[C@H]2C(=O)N(c4ccccc4)C(=O)[C@H]23)cc1 | -1.04%
COCCCNC(=S)NCCNc1nc2cc(C)c(C)cc2cc1C#N | 60.5% (active)
COc1ccc2[nH]c3ccc(OC)cc3c2c1 | 198% (active)
CCc1c(C)c2ccc(OC3CCCCC3=O)cc2oc1=O (stereo not given) | 78% (active)

SMILES | inhibition
CC(=O)c1sc2nc(SCC(=O)N3CCCCC3)[nH]c(=O)c2c1C | 55.4% (active)
CCOC(=O)Cc1c(C)nc2c(C#N)c(C)nn2c1C | 39.1% (active)
OC[C@@H]1CN(Cc2cccs2)C[C@H](n2cnc3c(Nc4ccccc4)ncnc32)O1 | 64.2% (active)
COCCNc1nc(-n2nc(C)cc2C)nc2sc3c(c12)CCCC3 | 97.7% (active)
CC(C)(C)C(=O)Nc1cccc(-c2ccc[nH]2)n1 | 71% (active)
CCc1ccc(-c2cc(C(=O)NCc3ccco3)c3ccccc3n2)s1 | -5.16%
CN1c2ccc(C=O)c3c(C=O)ccc(c23)N(C)C1(C)C | 19.9% (active)
C=CCn1cc(-c2cccc(C(F)(F)F)c2)cc(C#N)c1=O | -2.28%
Cc1nc2ccc(NC(=O)N3CCC(c4ccccc4)C3)cc2nc1C (stereo not given) | 70.1% (active)
Cc1cc(OCc2cc(C(=O)O)oc2C)c2c3c(c(=O)oc2c1)CCCC3 | 89.5% (active)
CCOC(=O)c1[nH]c2ccc(OC)cc2c1NC(=O)CCN1CCN(Cc2ccccc2)CC1 | -6.9%
Cc1cnc(C(=O)OCC(=O)N2CCc3ccccc32)cn1 | 99.3% (active)
COc1ccccc1N1N=C(c2cccs2)CC1c1ccccc1 (stereo not given) | 46.6% (active)
Cc1cccc(NC(=O)c2sc3nc(N4CCOCC4)c4c(c3c2N)CCCC4)c1 | 77% (active)
C=CCNC(=O)c1ccc2c3n(nc2c1)-c1ccc(C)cc1CO3 | 160% (active)
CCc1cc(=O)oc2c(C)c(OCC(=O)N3CC[C@@]4(O)CCCC[C@H]4C3)ccc12 | 99.4% (active)
COc1ccc(-n2cc(CNC3CCOCC3)c(-c3cccc(F)c3)n2)cc1 | 15.8% (active)
C=CCn1c(N)c(C(=O)OCC(C)C)c2nc3ccccc3nc21 | 59.2% (active)
CCC(C)N(C(=O)COC(=O)C1C(C(=O)OC)=C(C)NC(C)=C1C(=O)OC)C1CCS(=O)(=O)C1 (stereo not given) | 111% (active)
Fc1ccc(COc2cccc(-c3n[nH]c(=S)o3)c2)cc1 | 137% (active)
